# Screening data: PubChem BioAssay, National Center for Advancing Translational Sciences (NCATS)
# Rows were chosen to be rich in hits. Some 17% of all compounds tested hit in one or more screens of this group.
# S2 tox: Viability Counterscreen for Primary qHTS for Inhibitors of ATXN expression | Potency, µM (titrated, usually from 56.7 µM), most hits filed as cytotoxic | S2 cells (HEK-293 line with an ATXN2-luciferase reporter) viability, CellTiter-Fluor protease fluorescence, 24 h | hit rate 0.49% among 400,000; also: nearly all actives have a fitted effect of over 40% in size
# TDP1 cell CPT: qHTS for Inhibitors of human tyrosyl-DNA phosphodiesterase 1 (TDP1): qHTS in cells in presence of CPT | Potency, µM (doses to about 46.2 µM), actives largely listed as inhibitors | AID 686979, 2013 | chicken DT40 Tdp1-/-;hTDP1 cells + 20 nM CPT, ATP luminescence, 48 h | hit rate 12% among 420,000; also: nearly all actives have a fitted effect of over 55% in size
#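 Chicken DT40 Tdp1-/- cells stably complemented with human TDP1 were seeded at 400 cells/well in medium containing 20 nM camptothecin, exposed to pin-transferred compounds, and grown at 37 °C for at least 48 hr. Viability was read as ATP luminescence.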
# ATXN2 expr inh: Primary qHTS for Inhibitors of ATXN expression; HEK-293 ATXN2-luciferase reporter, luminescence, 24 h; Potency, µM (doses to about 57 µM), most hits filed as inhibitors; hit rate 0.72% among 360,000; also: nearly all actives have a fitted effect of over 55% in size
#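 qHTS (up to 57 uM final) was run with 24 h compound exposure of reporter cells at 37 °C. Each well was multiplexed: SteadyGlo luminescence measured ATXN2-luciferase expression after a fluorogenic Gly-Phe-AFC viability readout (25 uM final).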
# TGFb SMAD3 inh: qHTS for Inhibitors of TGF-b. HepG2 CAGA-GFP TGF-b/SMAD3 reporter, GFP fluorescence, 18 h; TGF-beta stimulated, 500 pg/mL final. Potency, µM (titrated, usually from 46.1 µM), most hits filed as inhibitors. hit rate 1.2% among 410,000. AID 588855, 2011; also: nearly all actives have a fitted effect of over 65% in size
#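 Inhibition was scored as loss of TGF-beta-induced (500 pg/mL final, 18 hours, 37 degrees C) GFP in HEPG2 cells carrying a CAGA-GFP reporter, in DMEM with 1% FBS. Well GFP was summed per cell; Activity was normalised to unstimulated and stimulated DMSO wells, then concentration-response fitting.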
# HepG2 tox: qHTS for Inhibitors of TGF-b: Cytotox Counterscreen; AID 588856, 2011; Potency, µM (doses to about 46.1 µM), most hits filed as cytotoxic; HepG2 CAGA-GFP viability, ATP luminescence, 18 h; hit rate 0.76% among 410,000
#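 HepG2 CAGA-GFP cells (1000/well, DMEM with 1% FBS) received compound, then TGF-beta at 500 pg/mL final, and were incubated 18 hours at 37 degrees C. Viability was read by CellTiter-Glo luminescence. Media-only wells were set as complete cell-killing and DMSO as no toxicity.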
# TDP1 cell noCPT: qHTS for Inhibitors of human tyrosyl-DNA phosphodiesterase 1 (TDP1): qHTS in cells in absence of CPT; Potency, µM (series often up to 46.2 µM), hits mostly inhibitors; hit rate 15% among 420,000; DT40 Tdp1-/- hTDP1 cells, no CPT, ATP luminescence, 48 h; AID 686978, 2013; also: nearly all actives have a fitted effect of over 55% in size
#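 No-CPT arm: Tdp1-/-;hTDP1 DT40 cells (400/well) plus compounds, incubated ≥48 hr at 37 °C. Readout CellTiter-Glo luminescence.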
# A number is an active result; – = inactive; ? = inconclusive; · = no result shown; ! = not confirmed by another sample; [ ] = dose if it differs, or a comment. Calls follow the shape of the dose curve; as a rule, active = well fitted curve in the direction sought with a large enough effect; inconclusive = small, poorly fitted or top-dose-only effect, or another doubt; inactive = no such curve, though single readings can be large; an effect the other way counts as inactive or inconclusive.
SMILES,S2 tox,TDP1 cell CPT,ATXN2 expr inh,TGFb SMAD3 inh,HepG2 tox,TDP1 cell noCPT
O=C1NC(=O)C(=Cc2ccccc2[N+](=O)[O-])S1,–,?,–,–,–,21µM
O=C(COC(=O)c1ccc(F)cc1F)NC(=O)Nc1ccc2c(c1)OCCO2,–,–,–,–,–,–
CCOCCCNS(=O)(=O)c1ccc(Br)cc1,–,–,–,–,–,–
COc1ccccc1-c1ccnc2c(-c3ccc(Br)cc3)c(C)nn12,–,–,–,?,–,–
CCC(=O)N1CCc2cc(S(=O)(=O)CCC(=O)N3CCN(c4cccc(Cl)c4)CC3)ccc21,?,21µM,–,?,–,9.2µM
Cc1cc(C)cc(N(CCC(=O)Nc2nnc(C)s2)S(=O)(=O)c2ccc(Cl)cc2)c1,–,?,–,–,–,23.1µM
CCCCNc1c(-c2cccc(SC3CCCCC3)c2)nc2ccc(Cl)cn12,–,?,–,–,–,?
CC(C(=O)N1c2ccccc2CCc2ccccc21)n1nnc(-c2ccc(N(C)C)cc2)n1 (centres undefined),–,?,–,–,–,16µM
COc1ccc(C(=O)Oc2cc3c4c(c2)C(C)=CC(C)(C)N4C(=O)C3=O)cc1OC,–,4.6µM,–,–,–,3.3µM
CCCCCC(=O)N1C[C@@H](n2cc(-c3ccc(F)cc3)nn2)[C@H](O)C[C@@H]1c1ccc(OC)cc1,?,?,–,–,–,?
Cc1ccc(S(=O)(=O)N2CCCCC2)cc1NC(=O)c1ccc(=O)[nH]c1,–,–,·,–,–,–
Cc1cccc(NS(=O)(=O)c2ccc(C(=O)N3CCCCCC3)cc2)c1C,–,?,–,–,–,23µM
O=C1NC(=Nc2ccccc2)S/C1=C/c1cccs1,–,–,·,–,–,?
Clc1ccc(-c2csc3ncnc(Cl)c23)cc1,–,?,–,–,–,16.4µM
COCCCNC1=C(Cl)C(=O)c2ccccc2C1=O,–,?,?,?,–,?
CC1CCC(C(O)(C(=O)c2ccccc2)c2ccccc2)C(=O)C1 (centres undefined),–,?,·,–,–,?
CC(=O)c1cccc(NC(=O)C2Cc3c(-c4ccc5c(c4)OCO5)ccnc3O2)c1 (centres undefined),?,13µM,?,–,–,11.6µM
C=CC[C@H](CC(=O)NCCO)C(=O)NCCOC(=O)[C@@H](CC=C)Cc1ccc(F)cc1,–,–,–,–,–,–
COc1ccccc1CNC(=O)C(C)Sc1ccc(C)cc1 (centres undefined),·,–,–,–,–,25.9µM
COc1ccc(/C=N/NC(=O)c2ccc3ccccc3c2)cc1OS(=O)(=O)c1ccc(NC(C)=O)cc1,–,4.61µM,–,?,–,3.66µM
CC(C)c1ccc(NC(=O)Nc2nc(C(C)N)cs2)cc1 (centres undefined),·,14.6µM,?,17.8µM,–,14.6µM
Cc1ncc2c(c1CNC(=O)c1ccc3c(c1)OCO3)CCN(C(=O)c1cc3ccccc3o1)C2,?,–[9.04 µM],·,·,·,?
C/C(=N\NC(=O)COc1cccc(C)c1)c1ccc2ccccc2c1O,–,?,?,5.6µM,–,?
CC1=Nc2cc(C(=O)NCC3CCCO3)ccc2Sc2ccc(Br)cc21 (centres undefined),?,3.7µM,·,?,–,5.8µM
COc1ccc(Cl)cc1NS(=O)(=O)c1ccc2c(c1)NC(=O)CC(=O)N2,–,–,–,–,–,–
SMILES,S2 tox,TDP1 cell CPT,ATXN2 expr inh,TGFb SMAD3 inh,HepG2 tox,TDP1 cell noCPT
COc1ccc(/C=N/NC(=O)c2cccnc2)cc1CSc1ccccn1,–,6.5µM,–,–,–,6.5µM
Cc1nc2nc(SCC(=O)O)nn2c(C)c1Cc1ccccc1Cl,·,–,–,–,–,–
COc1ccc(Br)cc1CNC(=O)c1cc2c(=O)n(C)c3ccccc3c2s1,–,–,–,–,–,–
CC(C)c1c(C(=O)NCc2ccncc2)cnn1-c1nccc(-c2cccs2)n1,–,–[9.04 µM],·,·,·,–
Cc1[nH]nc2c1C(=O)CCC2,–,23µM,–,–,–,18µM
Cn1cnnc1SCC(=O)Nc1nc(-c2ccc(F)cc2)cs1,–,–,–,–,–,–
Cc1cc(C)c(OCC(=O)N(Cc2ccc(N(C)C)cc2)CC2CCCO2)c(C)c1 (centres undefined),·,16µM,·,–,–,10µM
O=c1[nH]c(/C=C/c2ccccc2F)nc2ccccc12,–,2.91µM,·,–,–,2.91µM
Cc1cccc2sc(N(CCCN(C)C)C(=O)c3nc4ccccc4s3)nc12,?,13µM,–,–,–,13µM
COCCn1c(SCC#N)nnc1-c1ccc([N+](=O)[O-])cc1,–,–,–,–,–,–
COc1ccc(CNS(=O)(=O)c2cc(CN3C(=O)c4cccnc4C3=O)ccc2OC)cc1,–,–,–,–,–,–
CC(C)CCCCCCNC(=S)Nc1ccc(S(=O)(=O)N2CCOCC2)cc1,?,16.4µM,?,20µM,–,13µM
CCOC(=O)C1=C(CSc2nc(C)cc(C)c2C#N)OC(N)=C(C#N)C1c1cccs1 (centres undefined),?,?,–,–,–,–
CCN(CCCNC(=O)Cn1ncc2c([nH]c3ccc(C)cc32)c1=O)Cc1ccccc1,?,?,–,–,–,16.4µM
COc1ccc(CNC(=O)c2cccc3c(-c4cccc(C(N)=O)c4)coc23)cc1OC,18µM,3.7µM,32µM,–,–,5.2µM
COc1ccc(Nc2c3c(nc4nncn24)CCC3)cc1Cl,·,18µM,·,–,–,21µM
CC(=O)/C(N=Nc1ccc(C(=O)O)cc1[N+](=O)[O-])=C(\C)O,–,–,·,–,–,–
Cc1ccc(-c2csc(NC(=O)CSc3nnc4c(n3)[nH]c3ccccc34)n2)cc1,?,13µM,?,–,–,5.8µM
O=C(NCC(=O)N1CC=C(c2ccccc2)CC1)c1ccccc1Br,–,?,–,–,–,21µM
